Experimental data published in the supplement of paper PMC8975748.
Structures can show the parent of a compound that is named as a salt. ± gives the standard deviation of the averaged measurements.

What was measured:
[1] = system: Saccharomyces cerevisiae BY4741 SeMeCo community; experiment: mean cell size (pixel area) (pixels); higher = larger cells; conditions: 10 µM; 24 h; SM minimal medium
Method in brief: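 Mean cell pixel area per well was measured in a four-plasmid fluorescent community of Saccharomyces cerevisiae BY4741, where every plasmid complements one auxotrophy and carries a fluorescent marker. Cells from an overnight preculture at OD600 = 1.0 were diluted to OD600 = 0.3 and dispensed at 70 µl into 384-well plates acoustically predosed with drug to a final 10 µM in SM medium. Incubation lasted 24 h, followed by paraformaldehyde fixation, automated confocal imaging and analysis in Harmony. Reported figures are averaged over 3 replicates. Same SeMeCo high-content imaging drug screen: Selleck FDA-approved drugs at 10 µM, 24 h in SM medium, 384-well plates, 3 replicates.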

[2] = system: Saccharomyces cerevisiae BY4741 SeMeCo community; experiment: z-score of subpopulation abundance vs DMSO median, subpopulation auxotrophic for M; higher = larger share of this subpopulation than in DMSO controls; conditions: 10 µM; 24 h; SM minimal medium; subpopulation (auxotrophy): M
Method in brief: (§1)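 Scoring was based on each subpopulation's abundance, expressed as a z-score against the vehicle-well median. A Saccharomyces cerevisiae BY4741 community with four plasmids, each restoring one auxotrophy and encoding a distinct fluorescent protein, was pre-grown overnight to OD600 1.0, diluted to 0.3, and added at 70 µl to 384-well plates acoustically predosed with library drugs (10 µM final). It then grew 24 h in minimal SM medium before paraformaldehyde fixation and automated confocal microscopy, with single-auxotroph fluorescent strains setting thresholds and autofluorescence correction.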

[3] = system: Saccharomyces cerevisiae BY4741 SeMeCo community; experiment: z-score of subpopulation abundance vs DMSO median, subpopulation auxotrophic for L; higher = larger share of this subpopulation than in DMSO controls; conditions: 10 µM; 24 h; SM minimal medium; subpopulation (auxotrophy): L
Method in brief: as §1

[4] = system: Saccharomyces cerevisiae BY4741 SeMeCo community; experiment: z-score of subpopulation abundance vs DMSO median, subpopulation auxotrophic for U; higher = larger share of this subpopulation than in DMSO controls; conditions: 10 µM; 24 h; SM minimal medium; subpopulation (auxotrophy): U
Method in brief: as §1

[5] = system: Saccharomyces cerevisiae BY4741 SeMeCo community; experiment: z-score of subpopulation abundance vs DMSO median, subpopulation auxotrophic for H; higher = larger share of this subpopulation than in DMSO controls; conditions: 10 µM; 24 h; SM minimal medium; subpopulation (auxotrophy): H
Method in brief: as §1

[6] = system: Saccharomyces cerevisiae BY4741 SeMeCo community; experiment: z-score of subpopulation abundance vs DMSO median, subpopulation auxotrophic for LU; higher = larger share of this subpopulation than in DMSO controls; conditions: 10 µM; 24 h; SM minimal medium; subpopulation (auxotrophy): LU
Method in brief: as §1

[7] = system: Saccharomyces cerevisiae BY4741 SeMeCo community; experiment: z-score of subpopulation abundance vs DMSO median, subpopulation auxotrophic for LM; higher = larger share of this subpopulation than in DMSO controls; conditions: 10 µM; 24 h; SM minimal medium; subpopulation (auxotrophy): LM
Method in brief: as §1

[8] = system: Saccharomyces cerevisiae BY4741 SeMeCo community; experiment: z-score of subpopulation abundance vs DMSO median, subpopulation auxotrophic for HM; higher = larger share of this subpopulation than in DMSO controls; conditions: 10 µM; 24 h; SM minimal medium; subpopulation (auxotrophy): HM
Method in brief: as §1

[9] = system: Saccharomyces cerevisiae BY4741 SeMeCo community; experiment: z-score of subpopulation abundance vs DMSO median, subpopulation auxotrophic for HL; higher = larger share of this subpopulation than in DMSO controls; conditions: 10 µM; 24 h; SM minimal medium; subpopulation (auxotrophy): HL
Method in brief: as §1

[10] = system: Saccharomyces cerevisiae BY4741 SeMeCo community; experiment: z-score of subpopulation abundance vs DMSO median, subpopulation auxotrophic for HLU; higher = larger share of this subpopulation than in DMSO controls; conditions: 10 µM; 24 h; SM minimal medium; subpopulation (auxotrophy): HLU
Method in brief: as §1

[11] = system: Saccharomyces cerevisiae BY4741 SeMeCo community; experiment: z-score of subpopulation abundance vs DMSO median, subpopulation auxotrophic for HLM; higher = larger share of this subpopulation than in DMSO controls; conditions: 10 µM; 24 h; SM minimal medium; subpopulation (auxotrophy): HLM
Method in brief: as §1

[12] = system: Saccharomyces cerevisiae BY4741 SeMeCo community; experiment: z-score of subpopulation abundance vs DMSO median, subpopulation auxotrophic for LUM; higher = larger share of this subpopulation than in DMSO controls; conditions: 10 µM; 24 h; SM minimal medium; subpopulation (auxotrophy): LUM
Method in brief: as §1

[13] = system: Saccharomyces cerevisiae BY4741 SeMeCo community; experiment: z-score of subpopulation abundance vs DMSO median, subpopulation auxotrophic for HLUM; higher = larger share of this subpopulation than in DMSO controls; conditions: 10 µM; 24 h; SM minimal medium; subpopulation (auxotrophy): HLUM
Method in brief: as §1

[14] = system: Saccharomyces cerevisiae BY4741 SeMeCo community; experiment: z-score of prototroph abundance vs DMSO median; higher = larger share of this subpopulation than in DMSO controls; conditions: 10 µM; 24 h; SM minimal medium; subpopulation (auxotrophy): Prototroph
Method in brief: as §1

[15] = system: Saccharomyces cerevisiae BY4741 SeMeCo community; experiment: z-score of subpopulation abundance vs DMSO median, subpopulation auxotrophic for HU; higher = larger share of this subpopulation than in DMSO controls; conditions: 10 µM; 24 h; SM minimal medium; subpopulation (auxotrophy): HU
Method in brief: as §1

[16] = system: Saccharomyces cerevisiae BY4741 SeMeCo community; experiment: z-score of subpopulation abundance vs DMSO median, subpopulation auxotrophic for UM; higher = larger share of this subpopulation than in DMSO controls; conditions: 10 µM; 24 h; SM minimal medium; subpopulation (auxotrophy): UM
Method in brief: as §1

[17] = system: Saccharomyces cerevisiae BY4741 SeMeCo community; experiment: z-score of subpopulation abundance vs DMSO median, subpopulation auxotrophic for HUM; higher = larger share of this subpopulation than in DMSO controls; conditions: 10 µM; 24 h; SM minimal medium; subpopulation (auxotrophy): HUM
Method in brief: as §1

Compound	mean cell size [1]	z-score of subpopulation abundance [2]	z-score of subpopulation abundance [3]	z-score of subpopulation abundance [4]	z-score of subpopulation abundance [5]	z-score of subpopulation abundance [6]	z-score of subpopulation abundance [7]	z-score of subpopulation abundance [8]	z-score of subpopulation abundance [9]	z-score of subpopulation abundance [10]	z-score of subpopulation abundance [11]	z-score of subpopulation abundance [12]	z-score of subpopulation abundance [13]	z-score of prototroph abundance [14]	z-score of subpopulation abundance [15]	z-score of subpopulation abundance [16]	z-score of subpopulation abundance [17]
CCCCc1oc2ccccc2c1C(=O)c1cc(I)c(OCCN(CC)CC)c(I)c1 [Amiodarone HCl]	11.3 ± 0.26	9.41	-2.82	-0.62	1.97	-1.37	1.3	3.86	3.55	4.05	5.74	6.07	5.2	–	–	–	–
COc1ccc2cc(CCC(C)=O)ccc2c1 [Nabumetone]	12.5 ± 0.13	0.05	-1.25	–	–	-0.78	-1.42	-0.96	-1.5	-0.94	-0.91	-0.43	-1.51	1	-0.64	-0.41	–
CCn1cc(C(=O)O)c(=O)c2ccc(C)nc21 [Nalidixic acid]	11.87 ± 0.1	-1.04	1.23	-0.51	–	-0.49	0.23	-1.62	-0.13	-0.15	–	-0.71	-0.59	1.23	-0.52	-1.42	-1.86
CCCOc1ccc2[nH]c(NC(=O)OC)nc2c1 [Oxibendazole]	12.26 ± 0.1	0.43	0.1	0.5	0.1	1.03	0.57	0.95	0.7	0.8	–	0.95	0.11	-1.22	0.92	1.39	1.12
O=c1ccc2ccc(OCCCCN3CCN(c4cccc5sccc45)CC3)cc2[nH]1 [Brexpiprazole]	12.35 ± 0.092	0.05	0.33	0.84	0.96	0.27	0.35	0.35	-0.02	-0.45	-0.13	–	-0.98	-0.62	1.54	1.41	–
O=C1C(CC[S+]([O-])c2ccccc2)C(=O)N(c2ccccc2)N1c1ccccc1 (racemic) [(+/-)-Sulfinpyrazone]	12.5 ± 0.2	-0.48	-0.72	-0.3	-0.21	0.28	0.26	0.14	-0.17	0.61	0.61	0.05	–	0.12	-0.49	0.41	–
CCN(CC)CCOCCOC(=O)C1(c2ccccc2)CCCC1 [Pentoxyverine Citrate]	–	-0.67	-0.03	0.17	-0.71	0.06	-0.24	-0.96	-0.72	-0.39	-0.05	-0.26	-0.26	0.37	-0.94	-0.39	–
OCCOc1ccc(/C(=C(/CCCl)c2ccccc2)c2ccccc2)cc1 [Ospemifene]	–	0.43	-0.6	-0.86	0.74	-1.59	-0.34	1.37	0.7	0.94	-0.21	-0.52	-0.5	–	-0.18	–	–
CCN(Cc1ccncc1)C(=O)C(CO)c1ccccc1 (stereo not drawn) [Tropicamide]	12.48 ± 0.099	-0.16	0.34	0.43	-0.6	0.14	0.83	-0.12	0.16	0.42	-0.45	0	0.01	–	0.5	0.23	–
CCC[C@@H]1C[C@@H](C(=O)N[C@@H]([C@H]2O[C@H](SC)[C@H](OP(=O)(O)O)[C@@H](O)[C@H]2O)[C@H](C)Cl)N(C)C1 [Clindamycin Phosphate]	–	0.65	-0.86	0.48	-0.77	0.78	0.11	–	-0.71	-0.85	-0.65	–	-0.47	-0.33	-0.25	1.19	–
CC(=O)NO [Acetohydroxamic acid]	–	-0.27	1.33	-0.68	–	-0.13	0.84	0.32	0.57	0.42	0.6	1.04	0.86	-0.09	-0.11	-0.03	–
Nc1ccc2cc3ccc(N)cc3nc2c1 [Proflavine Hemisulfate]	–	6.69	-8.37	-8.08	–	-9.25	-5.03	6.84	-4.25	-4.5	-2.37	-5.16	-2.15	5.49	-6.91	-8.07	–
C[C@H]1[C@H](NC(=O)/C(=N\OC(C)(C)C(=O)O)c2csc(N)n2)C(=O)N1S(=O)(=O)O [Aztreonam]	12.5 ± 0.18	0.26	0.74	-0.07	-0.29	0.39	0.99	–	0.25	0.52	1.34	0.97	–	-0.5	-0.08	0.13	–
O=c1[nH]cc(F)c(=O)[nH]1 [Fluorouracil (5-Fluoracil, 5-FU)]	13.9 ± 0.2	-2.62	-0.27	0.26	13.4	0.59	0.7	18.4	–	10.4	22.3	3.63	22.5	-10.5	8.79	2.82	–
C[N+]1(C)CCC(=C(c2ccccc2)c2ccccc2)CC1 [Diphemanil Methylsulfate]	12.6 ± 0.23	1.5	-0.56	0	–	-0.26	0.34	0.58	-0.17	-0.19	-0.02	0.41	-0.18	–	–	–	–
